# Columns and labels:
# Test in all cases: DAPPL (digital affinity profiling via proximity ligation, sequencing); 10 mM Tris-HCl pH 7.5, 50 mM NaCl, 1 mM DTT, 4% glycerol, room temperature, 30 min; GST-TFs on glutathione beads, 16-mer random dsDNA library, 0.1% formaldehyde crosslink after washing; high values mean tight binding
# FEV = target: T1, FEV (Homo sapiens, UniProt Q99581 1-238); conditions: protein: recombinant; tags: N-terminal GST; dsDNA, one strand shown
# T1 sequence: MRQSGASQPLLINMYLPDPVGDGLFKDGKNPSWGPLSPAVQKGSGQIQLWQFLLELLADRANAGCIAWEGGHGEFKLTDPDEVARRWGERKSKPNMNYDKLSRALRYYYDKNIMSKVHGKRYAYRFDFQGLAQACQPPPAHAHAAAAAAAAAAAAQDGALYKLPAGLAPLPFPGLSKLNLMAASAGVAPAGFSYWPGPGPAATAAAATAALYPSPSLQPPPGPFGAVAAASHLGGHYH
# How it was run: (§1)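 Human transcription factors were made in yeast as GST fusions, captured on glutathione beads and barcoded with DNA. With a tag-only sample included, the pool was incubated with 200 nmole of a random double-stranded 16-mer DNA library in Tris/NaCl/DTT/glycerol buffer at room temperature for 30 min, then crosslinked with 0.1% formaldehyde after washing, ligated by proximity, amplified and sequenced. For binding signal, each hexamer's read frequency for a factor is divided by its frequency for the tag-only sample.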
# ETV5 = ETV5 (Homo sapiens, UniProt P41161 1-510); conditions: protein: recombinant; tags: N-terminal GST; dsDNA, one strand shown
# Chain of ETV5 (P41161 whole entry): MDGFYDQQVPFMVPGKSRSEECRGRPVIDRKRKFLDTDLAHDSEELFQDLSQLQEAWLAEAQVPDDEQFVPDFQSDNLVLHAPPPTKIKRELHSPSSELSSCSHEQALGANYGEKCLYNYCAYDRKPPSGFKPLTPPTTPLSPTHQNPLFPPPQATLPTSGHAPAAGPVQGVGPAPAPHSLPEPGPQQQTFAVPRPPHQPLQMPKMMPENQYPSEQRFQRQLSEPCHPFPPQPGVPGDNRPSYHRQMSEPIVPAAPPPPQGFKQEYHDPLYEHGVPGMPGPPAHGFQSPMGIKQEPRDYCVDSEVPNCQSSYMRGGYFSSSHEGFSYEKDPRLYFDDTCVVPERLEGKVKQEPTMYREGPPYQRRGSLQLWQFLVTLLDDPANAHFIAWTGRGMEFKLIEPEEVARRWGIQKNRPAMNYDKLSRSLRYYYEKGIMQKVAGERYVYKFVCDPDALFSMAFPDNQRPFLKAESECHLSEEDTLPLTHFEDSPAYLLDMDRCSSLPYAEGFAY
# How it was run: as §1
# HSF1 = HSF1 (Homo sapiens, UniProt Q00613 1-529); conditions: protein: recombinant; tags: N-terminal GST; chain copies: 3; dsDNA, one strand shown
# Chain of HSF1 (Q00613 whole entry): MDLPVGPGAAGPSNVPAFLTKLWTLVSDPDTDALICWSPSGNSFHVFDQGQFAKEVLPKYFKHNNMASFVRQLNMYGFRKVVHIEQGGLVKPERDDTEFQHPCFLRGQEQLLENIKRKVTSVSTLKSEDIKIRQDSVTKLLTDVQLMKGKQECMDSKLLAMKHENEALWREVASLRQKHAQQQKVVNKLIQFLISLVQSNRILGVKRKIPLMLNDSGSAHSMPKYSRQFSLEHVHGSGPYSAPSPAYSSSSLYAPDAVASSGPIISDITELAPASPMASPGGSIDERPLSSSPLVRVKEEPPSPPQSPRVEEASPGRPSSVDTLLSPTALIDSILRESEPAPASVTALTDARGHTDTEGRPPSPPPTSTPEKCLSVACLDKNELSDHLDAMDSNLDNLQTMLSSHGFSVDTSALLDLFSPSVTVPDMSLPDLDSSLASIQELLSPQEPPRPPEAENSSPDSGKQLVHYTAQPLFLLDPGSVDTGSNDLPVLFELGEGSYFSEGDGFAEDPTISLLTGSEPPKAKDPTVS
# How it was run: as §1
# SPIC = target: T2, SPIC (Homo sapiens, UniProt Q8N5J4 1-248); conditions: protein: recombinant; tags: N-terminal GST; dsDNA, one strand shown
# T2 sequence: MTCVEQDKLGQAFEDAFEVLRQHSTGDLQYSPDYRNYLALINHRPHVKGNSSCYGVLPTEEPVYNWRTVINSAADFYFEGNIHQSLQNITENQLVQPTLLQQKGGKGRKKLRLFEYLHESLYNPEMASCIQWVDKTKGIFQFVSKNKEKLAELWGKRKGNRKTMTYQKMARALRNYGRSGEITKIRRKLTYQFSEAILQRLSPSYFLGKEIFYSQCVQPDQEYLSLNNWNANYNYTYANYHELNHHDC
# How it was run: as §1
# ELF4 = ELF4 (Homo sapiens, UniProt Q99607 1-663); conditions: protein: recombinant; tags: N-terminal GST; dsDNA, one strand shown
# Chain of ELF4 (Q99607 whole entry): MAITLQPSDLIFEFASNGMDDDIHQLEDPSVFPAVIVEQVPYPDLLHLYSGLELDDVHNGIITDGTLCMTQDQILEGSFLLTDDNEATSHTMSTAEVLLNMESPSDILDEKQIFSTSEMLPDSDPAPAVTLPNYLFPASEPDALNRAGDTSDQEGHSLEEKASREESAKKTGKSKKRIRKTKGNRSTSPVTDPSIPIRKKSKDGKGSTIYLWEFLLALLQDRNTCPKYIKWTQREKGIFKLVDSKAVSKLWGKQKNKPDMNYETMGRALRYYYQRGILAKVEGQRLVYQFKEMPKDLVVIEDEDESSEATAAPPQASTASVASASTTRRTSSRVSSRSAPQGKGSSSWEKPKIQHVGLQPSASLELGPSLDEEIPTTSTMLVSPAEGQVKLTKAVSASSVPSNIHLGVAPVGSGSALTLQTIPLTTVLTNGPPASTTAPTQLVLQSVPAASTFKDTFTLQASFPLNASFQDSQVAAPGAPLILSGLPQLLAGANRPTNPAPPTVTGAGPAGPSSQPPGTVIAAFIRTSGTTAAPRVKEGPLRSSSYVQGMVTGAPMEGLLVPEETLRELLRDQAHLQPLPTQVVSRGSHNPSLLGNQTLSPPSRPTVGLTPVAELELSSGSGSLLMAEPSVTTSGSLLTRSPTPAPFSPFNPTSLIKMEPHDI
# How it was run: as §1
# ELK4 = target: T3, ELK4 (Homo sapiens, UniProt P28324-2 1-405); conditions: protein: recombinant; tags: N-terminal GST; dsDNA, one strand shown
# T3 sequence: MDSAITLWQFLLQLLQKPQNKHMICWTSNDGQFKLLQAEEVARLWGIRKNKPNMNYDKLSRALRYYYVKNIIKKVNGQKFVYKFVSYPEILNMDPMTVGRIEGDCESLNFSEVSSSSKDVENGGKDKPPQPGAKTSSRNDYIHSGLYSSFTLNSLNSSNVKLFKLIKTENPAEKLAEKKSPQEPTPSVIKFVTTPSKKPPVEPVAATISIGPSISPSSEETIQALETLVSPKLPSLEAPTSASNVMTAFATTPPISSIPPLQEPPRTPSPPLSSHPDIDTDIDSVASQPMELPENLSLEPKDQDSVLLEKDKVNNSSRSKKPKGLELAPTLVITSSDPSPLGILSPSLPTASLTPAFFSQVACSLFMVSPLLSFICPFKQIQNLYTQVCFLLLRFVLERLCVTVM
# How it was run: as §1
# ETV2 = target: T4, ETV2 (Homo sapiens, UniProt O00321 1-342); conditions: protein: recombinant; tags: N-terminal GST; dsDNA, one strand shown
# T4 sequence: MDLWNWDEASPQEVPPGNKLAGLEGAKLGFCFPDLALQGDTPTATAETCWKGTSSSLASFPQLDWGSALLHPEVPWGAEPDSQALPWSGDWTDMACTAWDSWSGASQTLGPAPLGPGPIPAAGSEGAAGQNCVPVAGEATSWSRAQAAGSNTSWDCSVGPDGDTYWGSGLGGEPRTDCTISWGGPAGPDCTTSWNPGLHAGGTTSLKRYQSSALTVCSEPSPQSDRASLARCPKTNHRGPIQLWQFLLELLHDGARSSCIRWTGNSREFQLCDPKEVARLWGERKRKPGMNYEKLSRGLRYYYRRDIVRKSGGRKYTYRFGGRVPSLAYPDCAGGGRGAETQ
# How it was run: as §1
# ELF3 = target: T5, ELF3 (Homo sapiens, UniProt P78545 1-371); conditions: protein: recombinant; tags: N-terminal GST; dsDNA, one strand shown
# T5 sequence: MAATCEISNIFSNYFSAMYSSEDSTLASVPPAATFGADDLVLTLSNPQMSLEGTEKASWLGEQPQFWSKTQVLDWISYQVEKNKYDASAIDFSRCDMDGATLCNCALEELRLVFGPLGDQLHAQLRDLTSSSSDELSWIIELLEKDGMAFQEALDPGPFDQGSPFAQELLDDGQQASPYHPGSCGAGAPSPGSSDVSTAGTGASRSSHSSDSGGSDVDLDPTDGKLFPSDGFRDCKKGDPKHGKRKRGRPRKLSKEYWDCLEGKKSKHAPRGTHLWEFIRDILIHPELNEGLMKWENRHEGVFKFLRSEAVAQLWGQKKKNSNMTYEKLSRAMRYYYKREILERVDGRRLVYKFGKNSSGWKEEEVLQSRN
# How it was run: as §1
# CRX = CRX (Homo sapiens, UniProt O43186 1-299); conditions: protein: recombinant; tags: N-terminal GST; dsDNA, one strand shown
# Chain of CRX (O43186 whole entry): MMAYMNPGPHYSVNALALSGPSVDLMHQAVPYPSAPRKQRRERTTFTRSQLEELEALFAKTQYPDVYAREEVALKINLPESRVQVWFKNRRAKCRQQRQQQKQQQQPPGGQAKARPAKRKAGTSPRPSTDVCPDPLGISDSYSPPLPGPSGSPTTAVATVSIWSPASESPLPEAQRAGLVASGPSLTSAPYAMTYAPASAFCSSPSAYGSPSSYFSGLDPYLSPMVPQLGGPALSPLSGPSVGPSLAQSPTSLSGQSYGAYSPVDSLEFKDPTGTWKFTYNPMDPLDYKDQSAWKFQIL
# How it was run: as §1
# ETV1 = ETV1 (Homo sapiens, UniProt P50549 1-477); conditions: protein: recombinant; tags: N-terminal GST; dsDNA, one strand shown
# Chain of ETV1 (P50549 whole entry): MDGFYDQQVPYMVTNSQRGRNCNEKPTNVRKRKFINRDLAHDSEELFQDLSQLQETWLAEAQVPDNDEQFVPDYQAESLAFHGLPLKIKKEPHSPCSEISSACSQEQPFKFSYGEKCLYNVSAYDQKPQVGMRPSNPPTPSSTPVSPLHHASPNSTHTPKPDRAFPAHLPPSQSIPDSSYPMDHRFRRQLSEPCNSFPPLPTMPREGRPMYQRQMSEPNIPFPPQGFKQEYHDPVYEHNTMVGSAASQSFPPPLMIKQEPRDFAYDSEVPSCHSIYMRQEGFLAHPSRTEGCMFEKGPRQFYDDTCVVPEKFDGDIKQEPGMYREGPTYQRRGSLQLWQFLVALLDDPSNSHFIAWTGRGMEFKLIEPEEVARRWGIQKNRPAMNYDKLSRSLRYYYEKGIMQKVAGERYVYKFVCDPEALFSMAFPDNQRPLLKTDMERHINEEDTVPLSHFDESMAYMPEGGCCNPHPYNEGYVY
# How it was run: as §1
# ERF = target: T6, ERF (Homo sapiens, UniProt P50548 1-548); conditions: protein: recombinant; tags: N-terminal GST; dsDNA, one strand shown
# T6 sequence: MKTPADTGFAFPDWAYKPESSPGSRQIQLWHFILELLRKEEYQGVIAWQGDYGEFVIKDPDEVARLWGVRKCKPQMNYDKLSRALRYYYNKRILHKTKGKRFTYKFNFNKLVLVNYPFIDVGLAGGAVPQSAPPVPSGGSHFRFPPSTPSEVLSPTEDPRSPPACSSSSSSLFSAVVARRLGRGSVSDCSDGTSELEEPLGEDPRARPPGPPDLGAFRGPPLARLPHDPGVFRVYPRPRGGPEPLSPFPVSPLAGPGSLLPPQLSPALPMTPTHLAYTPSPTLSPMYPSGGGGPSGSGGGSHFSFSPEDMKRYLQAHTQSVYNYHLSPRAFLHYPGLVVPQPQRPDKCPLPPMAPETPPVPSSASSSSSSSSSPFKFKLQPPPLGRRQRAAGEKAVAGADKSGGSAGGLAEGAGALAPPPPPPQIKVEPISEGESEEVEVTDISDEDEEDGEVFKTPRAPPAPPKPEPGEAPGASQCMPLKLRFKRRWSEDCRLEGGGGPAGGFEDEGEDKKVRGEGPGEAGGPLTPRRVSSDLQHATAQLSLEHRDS
# How it was run: as §1
# ETV3L = target: T7, ETV3L (Homo sapiens, UniProt Q6ZN32 1-361); conditions: protein: recombinant; tags: N-terminal GST; dsDNA, one strand shown
# T7 sequence: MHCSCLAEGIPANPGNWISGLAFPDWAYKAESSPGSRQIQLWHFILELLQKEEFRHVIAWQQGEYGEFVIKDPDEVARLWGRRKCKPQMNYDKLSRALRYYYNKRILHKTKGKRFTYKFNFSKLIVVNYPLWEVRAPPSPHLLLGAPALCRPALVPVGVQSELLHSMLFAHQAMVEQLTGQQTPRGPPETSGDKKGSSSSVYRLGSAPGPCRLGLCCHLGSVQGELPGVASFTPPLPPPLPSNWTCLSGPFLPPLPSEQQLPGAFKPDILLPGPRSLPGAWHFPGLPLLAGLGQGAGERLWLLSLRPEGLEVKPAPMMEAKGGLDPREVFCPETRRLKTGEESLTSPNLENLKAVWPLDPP
# How it was run: as §1
# ETS2 = target: T8, ETS2 (Homo sapiens, UniProt P15036 1-469); conditions: protein: recombinant; tags: N-terminal GST; dsDNA, one strand shown
# T8 sequence: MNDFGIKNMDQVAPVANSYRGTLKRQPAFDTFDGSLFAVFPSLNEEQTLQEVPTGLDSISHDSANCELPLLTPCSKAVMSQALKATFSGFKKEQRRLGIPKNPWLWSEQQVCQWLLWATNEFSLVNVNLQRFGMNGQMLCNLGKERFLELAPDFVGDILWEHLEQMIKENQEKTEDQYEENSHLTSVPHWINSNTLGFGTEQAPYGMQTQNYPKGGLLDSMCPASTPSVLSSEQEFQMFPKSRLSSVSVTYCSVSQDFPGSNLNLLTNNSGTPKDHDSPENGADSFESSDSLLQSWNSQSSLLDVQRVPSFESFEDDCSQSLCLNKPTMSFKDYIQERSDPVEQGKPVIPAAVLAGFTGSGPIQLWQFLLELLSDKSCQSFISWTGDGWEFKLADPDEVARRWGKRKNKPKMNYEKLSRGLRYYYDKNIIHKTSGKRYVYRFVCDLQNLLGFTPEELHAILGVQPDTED
# How it was run: as §1
# SPDEF = target: T9, SPDEF (Homo sapiens, UniProt O95238 1-335); conditions: protein: recombinant; tags: N-terminal GST; dsDNA, one strand shown
# T9 sequence: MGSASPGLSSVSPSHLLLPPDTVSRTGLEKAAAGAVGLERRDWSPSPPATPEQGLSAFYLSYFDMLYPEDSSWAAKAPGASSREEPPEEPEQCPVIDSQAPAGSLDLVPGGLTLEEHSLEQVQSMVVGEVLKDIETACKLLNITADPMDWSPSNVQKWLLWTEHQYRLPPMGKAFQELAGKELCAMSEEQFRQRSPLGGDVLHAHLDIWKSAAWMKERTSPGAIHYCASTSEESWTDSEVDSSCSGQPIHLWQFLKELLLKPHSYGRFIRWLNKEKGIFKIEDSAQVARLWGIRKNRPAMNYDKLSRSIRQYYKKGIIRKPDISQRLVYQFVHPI
# How it was run: as §1
# ETV7 = target: T10, ETV7 (Homo sapiens, UniProt Q9Y603 1-341); conditions: protein: recombinant; tags: N-terminal GST; dsDNA, one strand shown
# T10 sequence: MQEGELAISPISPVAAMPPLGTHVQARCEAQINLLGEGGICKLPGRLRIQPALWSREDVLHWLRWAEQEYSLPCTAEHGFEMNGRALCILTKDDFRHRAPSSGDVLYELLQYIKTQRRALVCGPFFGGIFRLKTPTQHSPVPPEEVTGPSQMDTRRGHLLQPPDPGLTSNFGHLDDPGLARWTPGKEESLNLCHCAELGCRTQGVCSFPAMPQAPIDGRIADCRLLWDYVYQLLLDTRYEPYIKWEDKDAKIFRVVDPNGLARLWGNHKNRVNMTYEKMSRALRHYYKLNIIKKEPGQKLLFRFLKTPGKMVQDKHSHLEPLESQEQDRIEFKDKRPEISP
# How it was run: as §1
# ELF5 = target: T11, ELF5 (Homo sapiens, UniProt Q9UKW6-2 1-255); conditions: protein: recombinant; tags: N-terminal GST; dsDNA, one strand shown
# T11 sequence: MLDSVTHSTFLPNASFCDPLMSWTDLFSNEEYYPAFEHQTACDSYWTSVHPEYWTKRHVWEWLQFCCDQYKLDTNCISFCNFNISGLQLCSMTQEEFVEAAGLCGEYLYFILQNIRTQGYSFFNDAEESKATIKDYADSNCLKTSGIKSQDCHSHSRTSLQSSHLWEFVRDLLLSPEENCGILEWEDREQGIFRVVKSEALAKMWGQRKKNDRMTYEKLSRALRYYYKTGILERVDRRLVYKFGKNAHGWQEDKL
# How it was run: as §1
# ETV3 = target: T12, ETV3 (Homo sapiens, UniProt P41162-2 1-143); conditions: protein: recombinant; tags: N-terminal GST; dsDNA, one strand shown
# T12 sequence: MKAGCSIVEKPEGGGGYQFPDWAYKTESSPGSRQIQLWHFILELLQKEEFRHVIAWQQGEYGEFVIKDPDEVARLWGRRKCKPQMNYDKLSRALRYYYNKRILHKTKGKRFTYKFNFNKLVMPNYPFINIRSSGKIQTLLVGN
# How it was run: as §1
# ETV6 = ETV6 (Homo sapiens, UniProt P41212 1-452); conditions: protein: recombinant; tags: N-terminal GST; dsDNA, one strand shown
# Chain of ETV6 (P41212 whole entry): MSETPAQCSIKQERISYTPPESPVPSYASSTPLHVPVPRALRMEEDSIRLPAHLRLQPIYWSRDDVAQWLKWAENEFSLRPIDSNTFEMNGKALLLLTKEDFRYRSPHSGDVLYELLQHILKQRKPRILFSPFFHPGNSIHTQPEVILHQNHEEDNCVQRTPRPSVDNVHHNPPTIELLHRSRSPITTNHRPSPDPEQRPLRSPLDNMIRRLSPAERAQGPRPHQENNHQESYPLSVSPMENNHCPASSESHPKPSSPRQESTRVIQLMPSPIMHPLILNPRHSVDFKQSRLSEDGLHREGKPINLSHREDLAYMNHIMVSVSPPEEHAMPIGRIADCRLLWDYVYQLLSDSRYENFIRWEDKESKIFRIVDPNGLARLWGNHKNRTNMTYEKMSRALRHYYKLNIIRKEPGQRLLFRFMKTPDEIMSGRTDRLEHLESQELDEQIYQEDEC
# How it was run: as §1
sequence,measurement,setting,value
TAACCC,binding signal,FEV,"1.26 fold enrichment (6-mer frequency, TF over GST control)"
same,binding signal,ETV5,"1.31 fold enrichment (6-mer frequency, TF over GST control)"
same,binding signal,HSF1,"1.3 fold enrichment (6-mer frequency, TF over GST control)"
same,binding signal,SPIC,"1.35 fold enrichment (6-mer frequency, TF over GST control)"
same,binding signal,ELF4,"1.32 fold enrichment (6-mer frequency, TF over GST control)"
same,binding signal,ELK4,"1.2 fold enrichment (6-mer frequency, TF over GST control)"
same,binding signal,ETV2,"1.17 fold enrichment (6-mer frequency, TF over GST control)"
same,binding signal,ELF3,"1.29 fold enrichment (6-mer frequency, TF over GST control)"
same,binding signal,CRX,"1.77 fold enrichment (6-mer frequency, TF over GST control)"
same,binding signal,ETV1,"1.29 fold enrichment (6-mer frequency, TF over GST control)"
same,binding signal,ERF,"1.17 fold enrichment (6-mer frequency, TF over GST control)"
same,binding signal,ETV3L,"1.22 fold enrichment (6-mer frequency, TF over GST control)"
same,binding signal,ETS2,"1.26 fold enrichment (6-mer frequency, TF over GST control)"
same,binding signal,SPDEF,"1.32 fold enrichment (6-mer frequency, TF over GST control)"
same,binding signal,ETV7,"1.31 fold enrichment (6-mer frequency, TF over GST control)"
same,binding signal,ELF5,"1.3 fold enrichment (6-mer frequency, TF over GST control)"
same,binding signal,ETV3,"1.26 fold enrichment (6-mer frequency, TF over GST control)"
same,binding signal,ETV6,"1.3 fold enrichment (6-mer frequency, TF over GST control)"
